Results from ChEMBL document CHEMBL4296183, “CO-ADD screening of NIH NCI Natural Product Set III” (2020).
Entries with a potency or affinity are not part of this list.

tested on: Candida albicans; settings: 20 µM

SMILES	Inhibition [%]
CC(=O)O.COc1ccc2c(=O)oc3c(OC)cc(CCN(C)C)c4c(=O)oc1c2c34	-2.47
CC1=C2[C@H]3OC(=O)[C@@H](C)[C@@H]3CC[C@@]2(C)C=C/C1=N\O	-0.24
COC1/C=C\C=C(/C)C(=O)NC2=CC(=O)C(N)=C(CC(C)CC(OC)C(O)C(C)/C=C(\C)C1OC(N)=O)C2=O (centres undefined)	-0.48
COc1cc([C@@H]2c3cc4c(cc3[C@@H](OC3OC5CO[C@@H](c6cccs6)OC5C(O)C3O)[C@H]3COC(=O)[C@H]23)OCO4)cc(OC)c1O (some centres undefined)	0.54
O=c1oc2c(O)c(O)cc3c(=O)oc4c(O)c(O)cc1c4c23 [ELLAGIC ACID]	8.04
O=C1c2cc(O)c(O)cc2O[C@H](c2ccc(O)c(O)c2)[C@H]1O	-0.56
COC(=O)NC1C(C)OC(OC2C/C=C(/C)C3C=CC4C(OC5CC(OC6CCC(OC7CC(O)C(OC8CCC(O)C(C)O8)C(C)O7)C(C)O6)C(OC(C)=O)C(C)O5)C(C)CC(C)C4C3(C)/C(O)=C3/C(=O)OC4(CC(C=O)=CC(O)C4/C=C\2C)C3=O)CC1(C)[N+](=O)[O-] (centres undefined)	4.81
COc1ccc(C2CC(=O)c3c(O)cc(OC4OC(CO)C(O)C(O)C4OC4OC(C)C(O)C(O)C4O)cc3O2)cc1O (centres undefined)	-1.53
CCC1NC(=O)C(NC(=O)c2ncccc2O)C(C)OC(=O)C(c2ccccc2)NC(=O)C2CC(=O)CCN2C(=O)C(Cc2ccccc2)N(C)C(=O)C2CCCN2C1=O (centres undefined)	-3.25
CC1(C)CCCC2(C)C3=C(CCC12)C(=O)OC3 (centres undefined)	0.95
CN1CCc2cc3c(cc2C(=O)Cc2ccc4c(c2C1)OCO4)OCO3.Cl [PROTOPINE HYDROCHLORIDE]	-1.7
CCCCCc1cc(O)cc2c1Oc1cc(O)cc(C(=O)CCCC)c1C(=O)O2	2.52
Cc1cc2nc3[nH]c(=O)[nH]c(=O)c3nc2cc1C [LUMICHROME]	0.84
CC(C)=CCc1c2c(c3occ(-c4ccc(O)c(O)c4)c(=O)c3c1O)C=CC(C)(C)O2 [POMIFERIN]	-6.81
COC(=O)[C@]1(C)CCC[C@]2(C)C3=CC(=O)[C@@]4(C(C)C)O[C@H]4[C@]3(O)CC[C@@H]12	3.2
COc1ccc2c(c1OC)C(=O)O[C@@H]2[C@H]1c2c(cc3c(c2OC)OCO3)CCN1C [NOSCAPINE]	-0.41
CCCCCCCCCCCCCCCC(=O)O[C@@H]1[C@@H](C)[C@@]2(O)[C@@H](C=C(CO)C[C@]3(O)C(=O)C(C)=C[C@@H]23)[C@H]2[C@]1(OC(C)=O)[C@]2(C)CO	-4.72
CC[C@]1(O)C[C@H]2CN(CCc3c([nH]c4ccccc34)[C@@](C(=O)OC)(c3cc4c(cc3OC)N(C=O)[C@H]3[C@@](O)(C(=O)OC)[C@H](OC(C)=O)[C@]5(CC)C=CCN6CC[C@]43[C@@H]65)C2)C1.O=S(=O)(O)O [VINCRISTINE SULFATE]	-0.39
O=C(O)CCCCCCC[C@@H](O)[C@@H](O)CCCCCCO	1.24
COC(=O)C1C(O)CCC2CN3CCc4c([nH]c5ccccc45)C3CC21 (centres undefined)	1.54
CCCCCCCCCCCCCCCCCCOCC(O)CO (centres undefined) [BATILOL]	-1.81
C=C1C(=O)OC2CC1C(O)C/C(C)=C/CC/C(C)=C/C(O)CC2C (centres undefined)	2.83
CC(C)=CC(=O)OC1C2C(C)C(=O)OC2C(O)C(C)C2C=CC(=O)C21C (centres undefined)	0.18
CC(=O)CCCCn1c(=O)c2c(ncn2C)n(C)c1=O [PENTOXIFYLLINE]	4.24
